Measurements reported in the supplement of paper PMC6897291.

Tested on: RIVA
Assay: growth inhibition by drug alone (1 - RLU/untreated control) (fraction); higher = stronger inhibition
Conditions: 177Lu-lilotomab satetraxetan 0 ug/ml
Method: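 RIVA (RI-1) ABC-DLBCL cells were pretreated or not for 18 h with 0.5 ug/ml 177Lu-lilotomab satetraxetan (600 MBq/mg), washed and seeded (3000 cells/well) on 384-well plates pre-printed with the Selleck Cambridge Cancer Compound library. Viability was read by RealTime-Glo luminescence on days 3-6 after seeding. Effect = 1 - RLU/mean RLU of the 48 untreated no-drug control wells per plate; Bliss score = (M-E)/(1-Fa).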

SMILES | growth inhibition by drug alone (10 nM, time (day): 3) | growth inhibition by drug alone (10 nM, time (day): 4) | growth inhibition by drug alone (10 nM, time (day): 5) | growth inhibition by drug alone (10 nM, time (day): 6) | growth inhibition by drug alone (100 nM, time (day): 3) | growth inhibition by drug alone (100 nM, time (day): 4) | growth inhibition by drug alone (100 nM, time (day): 5) | growth inhibition by drug alone (100 nM, time (day): 6)
CCOc1cc(C(=O)Nc2ccc(Cl)c(-c3nc4ccccc4[nH]3)c2)cc(OCC)c1OCC | 0.0892 | 0.061 | 0.00986 | -0.126 | 0.409 | 0.248 | 0.22 | 0.167
CCc1cncnc1N1CCN(Cc2nc3ccc(C(F)(F)F)cc3[nH]2)CC1 | 0.00505 | -0.0231 | -0.0829 | -0.347 | -0.0601 | -0.0865 | -0.0867 | -0.192
CC(C)CC(=O)Nc1n[nH]c2c1CN(C(=O)C1CCN(C)CC1)C2(C)C | 0.109 | 0.0478 | 0.0236 | -0.141 | 0.546 | 0.346 | 0.355 | 0.378
CC(C)C(=O)Nc1ccc([N+](=O)[O-])c(C(F)(F)F)c1 [Flutamide (Eulexin)] | 0.122 | 0.106 | 0.0768 | -0.0242 | -0.044 | 0.0232 | 0.0258 | -0.0163
CS(=O)(=O)N1CCN(Cc2cc3nc(-c4cccc5[nH]ncc45)nc(N4CCOCC4)c3s2)CC1 | -0.0821 | -0.12 | -0.138 | -0.212 | 0.604 | 0.409 | 0.327 | 0.221
